Data taken from PubChem BioAssay.
Activity calls are given as the source filed them.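 The calls were made as follows, unless noted: active = thallium flux through the channel raised or lowered by more than 3 SD from vehicle-only wells, actives on both sides; inactive = the rest.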

Legend:
[1] = liver-stage malaria parasite growth inhibition, primary screen, cell-based, HepG2, luciferase luminescence, HepG2 viability (AID 624349; in the data active = parasite load remaining mostly below about 12%, no sharp cut-off; inactive = mostly above about 10%;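 also: 100% = mean of DMSO negative control wells on the same plate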); conditions: P. berghei liver stage in HepG2, luciferase luminescence, concentration not given here; parasite load remaining: stronger effect = lower value; viability: measured here: HepG2 viability without parasites
[2] = Cy5 fluorescence interference with SSB-bound oligo, artefact control for HCV NS3 helicase inhibitor project, biochemical, NIH Clinical Collection, E. coli SSB (AID 743268; call rule not given here)
[3] = tested on: Hepatitis C virus NS3 helicase; assay: HCV NS3 helicase inhibitors, primary screen, biochemical, fluorescence polarization, NIH Clinical Collection (AID 743270; call rule not given here); conditions: NS3 helicase binding to Cy5-dT15 DNA, stronger effect = higher value, concentration not given here
[4] = target: Single-stranded DNA-binding protein (Escherichia coli (strain K12)) (UniProt P0AGE0); assay: E. coli SSB displacement from DNA, counter-screen for HCV NS3 helicase inhibitor project, biochemical, fluorescence polarization, NIH Clinical Collection (AID 743271; in the data active = inhibition above about 28%); conditions: stronger effect = higher value, concentration not given here
[5] = fluorescence interference in NS3h assay format, artefact control for HCV NS3 helicase inhibitor project, biochemical, NIH Clinical Collection (AID 743272; call rule not given here;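 also: HCV NS3 helicase with a Cy5 labelled single stranded DNA probe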); conditions: fluorescence interference counterscreen, stronger effect = lower value
[6] = modulation of C. elegans fzo-1 (AID 1259413; call rule not given here;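 also: fzo-1 mutant C. elegans worms in liquid wells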); conditions: C. elegans fzo-1 modulator screen, mean read-out; stronger effect = higher value
F380Y = assay: modulators of BK channel variants, profiling panel, selectivity assay, cell-based, U2OS BacMam, thallium flux, beta subunits (AID 1259406); conditions: at 30 µM;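 also: initial slope of Thallos dye fluorescence rise after thallium is added; log ratio against the mean of 0.3% DMSO vehicle wells on the same plate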
F380Y/beta1 = assay: as above; conditions: at 30 µM
F380Y/beta2Delta = assay: as above; conditions: at 30 µM
F380Y/beta4 = assay: as above; conditions: at 30 µM
[7] = target: Calcium-activated potassium channel subunit alpha-1 (Homo sapiens) + Leucine-rich repeat-containing protein 26 (Homo sapiens) (UniProt Q12791+Q2I0M4); assay: as above; conditions: F380Y/Slo1WT/gamma1, at 30 µM
R275C = assay: as above; conditions: at 30 µM
R275C/beta1 = assay: as above; conditions: at 30 µM
R275C/beta2Delta = assay: as above; conditions: at 30 µM
R275C/beta4 = assay: as above; conditions: at 30 µM
R275C/Slo1WT/beta2 = assay: as above; conditions: at 30 µM
[8] = sensitizers of A549 cells to miR-34 induction, primary screen, imaging, A549 dox-inducible miR-34, nuclei and caspase counts (AID 1347080;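 active = compounds whose cell count with miR-34 switched on is under 0.7 times the count with it off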); conditions: A549 miR-34 inducible, Hoechst nuclei count, 48 h
[9] = survival rescue of mitochondrial mutant cells in low glucose, primary screen, MELAS cybrids, Rieske KO mouse fibroblasts, CellTiter-Glo (AID 1508586;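 active = mean z-score across replicates of 1.96 or higher in either the MELAS or the Rieske mutant cell line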;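 also: z relative to plate mean and SD of compound and empty wells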)
[10] = viability rescue of complex I mutant cybrids, primary screen, cell-based, galactose medium, ATP luminescence (AID 1645843;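 active = z-score of at least 1.8 in each of two replicates, scored against plate mean and spread of sample wells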;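 also: positive z means more ATP and so rescue of galactose-driven cybrid death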); conditions: complex I mutant cybrid cells, 72 h, stronger effect = higher value
[11] = stronger effect = lower value, cell number ratio, induced over uninduced
[12] = measured here: relative caspase fold change +Dox/-Dox
[13] = measured here: total cells with miR-34 induction, stronger effect = lower value
[14] = measured here: total cells without miR-34 induction
[15] = MELAS cybrid survival, CellTiter-Glo 48 h, stronger effect = higher value
[16] = Rieske KO mouse fibroblast survival, CellTiter-Glo 72 h

Calcium-activated potassium channel subunit alpha-1 (Homo sapiens) + Leucine-rich repeat-containing protein 26 (Homo sapiens), sequence (Q2I0M4 whole entry, looked up, one chain of several): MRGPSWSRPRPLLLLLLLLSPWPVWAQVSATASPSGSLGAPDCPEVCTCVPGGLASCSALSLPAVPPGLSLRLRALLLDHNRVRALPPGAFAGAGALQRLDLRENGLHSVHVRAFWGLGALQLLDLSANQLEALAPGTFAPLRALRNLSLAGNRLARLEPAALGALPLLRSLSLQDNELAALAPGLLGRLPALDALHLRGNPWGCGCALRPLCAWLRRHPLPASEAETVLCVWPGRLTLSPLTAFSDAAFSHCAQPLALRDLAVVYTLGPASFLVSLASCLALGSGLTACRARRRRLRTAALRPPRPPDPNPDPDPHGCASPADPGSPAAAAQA

CN1CC(=O)N2[C@H](c3ccc4c(c3)OCO4)c3[nH]c4ccccc4c3C[C@@H]2C1=O
inactive: parasite load remaining [1] 101% | fluorescence ratio [2] 1 | inhibition [3] -0.4% | inhibition [4] -0.1% | fluorescence ratio [5] 1 | mean signal [6] 261 | log fold change Tl+ flux (F380Y) 0.0711 | log fold change Tl+ flux (F380Y/beta1) 0.0938 | log fold change Tl+ flux (F380Y/beta2Delta) 0.00366 | log fold change Tl+ flux (F380Y/beta4) 0.0361 | log fold change Tl+ flux [7] -0.0237 | log fold change Tl+ flux (R275C) -0.0348 | log fold change Tl+ flux (R275C/beta2Delta) 0.0543 | log fold change Tl+ flux (R275C/beta4) 0.0558 | log fold change Tl+ flux (R275C/Slo1WT/beta2) 0.00498
active: log fold change Tl+ flux (R275C/beta1) 0.198
81.8%: viability [1]

C/C(=C\C(=O)OCCCCCCCCC(=O)O)C[C@@H]1OC[C@H](C[C@@H]2O[C@H]2[C@@H](C)[C@H](C)O)[C@@H](O)[C@H]1O
116%: viability [1]
7890: cell count [8, 13]
0.766: fold change [8, 12]
-3.7: z-score [9, 16]
8160: cell count [8, 14]
inactive: parasite load remaining [1] 65% | fluorescence ratio [2] 1.04 | inhibition [3] -4.09% | inhibition [4] -5.05% | fluorescence ratio [5] 1.03 | mean signal [6] 235 | fold change [8, 11] 0.967 | z-score [9, 15] -3.53 | z-score [10] -1.42 | log fold change Tl+ flux (F380Y) 0.0421 | log fold change Tl+ flux (F380Y/beta1) -0.0188 | log fold change Tl+ flux (F380Y/beta2Delta) 0.0619 | log fold change Tl+ flux (F380Y/beta4) 0.0116 | log fold change Tl+ flux [7] 0.0402 | log fold change Tl+ flux (R275C) -0.0142 | log fold change Tl+ flux (R275C/beta1) -0.0156 | log fold change Tl+ flux (R275C/beta2Delta) -0.0137 | log fold change Tl+ flux (R275C/beta4) 0.0262 | log fold change Tl+ flux (R275C/Slo1WT/beta2) -0.00127

CNCC[C@@H](Oc1ccccc1C)c1ccccc1
-0.171: z-score [9, 16]
inactive: parasite load remaining [1] 70.5% | fluorescence ratio [2] 1.06 | inhibition [3] -0.4% | inhibition [4] -3.95% | fluorescence ratio [5] 0.98 | mean signal [6] 246 | fold change [8, 11] 0.908 | z-score [9, 15] -1.06 | z-score [10] -0.26 | log fold change Tl+ flux (F380Y) 0.0847 | log fold change Tl+ flux (F380Y/beta1) -0.000881 | log fold change Tl+ flux (F380Y/beta2Delta) 0.0334 | log fold change Tl+ flux (F380Y/beta4) 0.0851 | log fold change Tl+ flux [7] -0.0181 | log fold change Tl+ flux (R275C) -0.0128 | log fold change Tl+ flux (R275C/beta1) 0.0385 | log fold change Tl+ flux (R275C/beta4) 0.0404 | log fold change Tl+ flux (R275C/Slo1WT/beta2) -0.0597
7910: cell count [8, 13]
active: log fold change Tl+ flux (R275C/beta2Delta) 0.125
1.95: fold change [8, 12]
8710: cell count [8, 14]
66.2%: viability [1]
